1 sequence from PMC7862700, “An all-to-all approach to the identification of sequence-specific readers for epigenetic DNA modifications on cytosine” can be followed below.

Experiment in all cases: DAPPL (digital affinity profiling via proximity ligation, sequencing); 10 mM Tris-HCl pH 7.5, 50 mM NaCl, 1 mM DTT, 4% glycerol, room temperature, 30 min; GST-TFs on glutathione beads, 16-mer random dsDNA library, 0.1% formaldehyde crosslink after washing; high values mean tight binding
Details in all cases: protein: recombinant; tags: N-terminal GST; dsDNA, one strand shown

The target of one test is T1, ELK1 (Homo sapiens, UniProt P19419 1-428).
T1 sequence: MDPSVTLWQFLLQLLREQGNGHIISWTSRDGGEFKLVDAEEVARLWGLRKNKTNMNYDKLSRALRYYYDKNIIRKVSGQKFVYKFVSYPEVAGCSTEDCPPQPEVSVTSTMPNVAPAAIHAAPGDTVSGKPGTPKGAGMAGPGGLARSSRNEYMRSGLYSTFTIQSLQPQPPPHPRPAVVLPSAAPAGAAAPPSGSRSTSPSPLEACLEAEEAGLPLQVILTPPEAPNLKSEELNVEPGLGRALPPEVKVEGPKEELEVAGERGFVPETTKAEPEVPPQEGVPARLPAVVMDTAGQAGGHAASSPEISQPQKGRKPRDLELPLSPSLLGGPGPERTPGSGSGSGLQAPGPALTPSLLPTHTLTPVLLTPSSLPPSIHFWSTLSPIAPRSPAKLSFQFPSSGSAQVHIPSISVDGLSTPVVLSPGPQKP
In short, it runs like this: (§1)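 GST fusions of human transcription factors were expressed in yeast and captured with glutathione beads. Once given DNA barcodes and pooled alongside a tag-only sample, they were incubated for 30 min at room temperature with 200 nmole of a random double-stranded 16-mer DNA library in Tris/NaCl/DTT/glycerol buffer, then washed, crosslinked (0.1% formaldehyde), proximity-ligated, PCR-amplified and sequenced on an Illumina NextSeq500. The binding signal of each hexamer is its read frequency for a factor divided by its frequency for the tag-only sample.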

The target of the next test is T2, GABPA (Homo sapiens, UniProt Q06546 1-454).
T2 sequence: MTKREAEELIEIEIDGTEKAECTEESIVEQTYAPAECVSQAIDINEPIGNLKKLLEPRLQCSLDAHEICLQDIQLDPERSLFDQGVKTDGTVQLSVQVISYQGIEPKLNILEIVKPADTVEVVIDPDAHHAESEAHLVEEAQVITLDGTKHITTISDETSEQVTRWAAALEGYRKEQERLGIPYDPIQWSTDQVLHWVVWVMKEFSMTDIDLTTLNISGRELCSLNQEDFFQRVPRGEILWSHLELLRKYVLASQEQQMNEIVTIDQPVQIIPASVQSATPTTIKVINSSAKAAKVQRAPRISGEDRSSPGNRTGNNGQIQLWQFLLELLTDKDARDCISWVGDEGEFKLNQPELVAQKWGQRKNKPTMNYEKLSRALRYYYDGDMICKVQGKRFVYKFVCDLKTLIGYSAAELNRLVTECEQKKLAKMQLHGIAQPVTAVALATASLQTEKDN
The method, boiled down: as §1

In the next test the target is T3, ERG (Homo sapiens, UniProt P11308 1-479).
T3 sequence: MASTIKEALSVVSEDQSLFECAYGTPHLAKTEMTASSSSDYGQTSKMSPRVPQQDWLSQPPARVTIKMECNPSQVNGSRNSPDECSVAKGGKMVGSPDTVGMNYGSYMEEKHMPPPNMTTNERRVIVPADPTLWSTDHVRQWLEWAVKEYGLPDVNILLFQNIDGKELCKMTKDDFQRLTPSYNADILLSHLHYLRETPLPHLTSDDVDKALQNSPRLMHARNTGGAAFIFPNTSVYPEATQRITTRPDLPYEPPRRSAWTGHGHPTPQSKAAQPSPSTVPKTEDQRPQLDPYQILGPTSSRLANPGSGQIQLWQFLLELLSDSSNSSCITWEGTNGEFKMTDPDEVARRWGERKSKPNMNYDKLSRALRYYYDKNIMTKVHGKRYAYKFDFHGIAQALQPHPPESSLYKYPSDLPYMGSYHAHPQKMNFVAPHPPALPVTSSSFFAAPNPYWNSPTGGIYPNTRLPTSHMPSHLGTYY
The method, boiled down: as §1

Another test has as its target ELF1 (Homo sapiens, UniProt P32519 1-619). The method, boiled down:
as §1

For a further test, the target named is T4, EHF (Homo sapiens, UniProt Q9NZC4 1-300).
T4 sequence: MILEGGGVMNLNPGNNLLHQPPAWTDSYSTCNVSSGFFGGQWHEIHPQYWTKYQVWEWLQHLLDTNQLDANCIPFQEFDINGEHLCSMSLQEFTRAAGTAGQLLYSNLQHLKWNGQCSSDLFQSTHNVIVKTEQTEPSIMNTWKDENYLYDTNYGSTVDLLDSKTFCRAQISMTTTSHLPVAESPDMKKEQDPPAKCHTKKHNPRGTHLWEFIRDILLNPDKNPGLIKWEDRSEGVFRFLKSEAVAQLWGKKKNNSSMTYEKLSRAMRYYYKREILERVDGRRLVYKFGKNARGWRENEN
The method, boiled down: as §1

In the next test the target is T5, FEV (Homo sapiens, UniProt Q99581 1-238).
T5 sequence: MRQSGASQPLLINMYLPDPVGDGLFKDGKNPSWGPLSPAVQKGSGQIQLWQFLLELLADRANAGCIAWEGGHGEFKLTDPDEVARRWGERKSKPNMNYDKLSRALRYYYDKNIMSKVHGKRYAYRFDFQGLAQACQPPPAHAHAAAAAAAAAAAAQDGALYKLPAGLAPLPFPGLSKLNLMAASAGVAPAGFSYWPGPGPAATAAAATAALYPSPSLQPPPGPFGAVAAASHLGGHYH
The method, boiled down:
as §1

A further test has as its target ETV5 (Homo sapiens, UniProt P41161 1-510). In short, it runs like this:
as §1

The target of the next test is ELF4 (Homo sapiens, UniProt Q99607 1-663). The method, boiled down: as §1
The target in another test is T6, ELK4 (Homo sapiens, UniProt P28324-2 1-405).
T6 sequence: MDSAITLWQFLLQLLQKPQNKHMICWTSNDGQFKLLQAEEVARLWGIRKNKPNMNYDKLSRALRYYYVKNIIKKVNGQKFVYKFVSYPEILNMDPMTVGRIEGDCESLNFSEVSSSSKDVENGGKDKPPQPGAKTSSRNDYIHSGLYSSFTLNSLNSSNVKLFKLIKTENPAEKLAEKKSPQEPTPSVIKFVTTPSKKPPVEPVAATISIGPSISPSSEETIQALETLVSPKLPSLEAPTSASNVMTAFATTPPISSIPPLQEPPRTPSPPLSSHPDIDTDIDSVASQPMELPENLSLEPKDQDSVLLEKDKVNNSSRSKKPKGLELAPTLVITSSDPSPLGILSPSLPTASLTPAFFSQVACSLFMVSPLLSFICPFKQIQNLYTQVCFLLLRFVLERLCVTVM
In short, it runs like this:
as §1

In a further test the target is T7, ELF3 (Homo sapiens, UniProt P78545 1-371).
T7 sequence: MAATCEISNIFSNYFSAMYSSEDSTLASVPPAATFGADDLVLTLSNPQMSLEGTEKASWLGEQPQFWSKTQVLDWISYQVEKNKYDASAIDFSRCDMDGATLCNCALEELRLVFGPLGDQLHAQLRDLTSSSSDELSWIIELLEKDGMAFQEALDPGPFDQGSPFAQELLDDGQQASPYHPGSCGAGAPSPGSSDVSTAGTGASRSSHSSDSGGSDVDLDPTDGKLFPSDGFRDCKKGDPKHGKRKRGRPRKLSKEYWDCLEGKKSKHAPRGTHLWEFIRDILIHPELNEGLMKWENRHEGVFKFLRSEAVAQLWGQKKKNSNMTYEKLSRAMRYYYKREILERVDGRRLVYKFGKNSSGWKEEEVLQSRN
In short, it runs like this: as §1

Another test has as its target ETV1 (Homo sapiens, UniProt P50549 1-477). The method, boiled down:
as §1

In another test the target is T8, ERF (Homo sapiens, UniProt P50548 1-548).
T8 sequence: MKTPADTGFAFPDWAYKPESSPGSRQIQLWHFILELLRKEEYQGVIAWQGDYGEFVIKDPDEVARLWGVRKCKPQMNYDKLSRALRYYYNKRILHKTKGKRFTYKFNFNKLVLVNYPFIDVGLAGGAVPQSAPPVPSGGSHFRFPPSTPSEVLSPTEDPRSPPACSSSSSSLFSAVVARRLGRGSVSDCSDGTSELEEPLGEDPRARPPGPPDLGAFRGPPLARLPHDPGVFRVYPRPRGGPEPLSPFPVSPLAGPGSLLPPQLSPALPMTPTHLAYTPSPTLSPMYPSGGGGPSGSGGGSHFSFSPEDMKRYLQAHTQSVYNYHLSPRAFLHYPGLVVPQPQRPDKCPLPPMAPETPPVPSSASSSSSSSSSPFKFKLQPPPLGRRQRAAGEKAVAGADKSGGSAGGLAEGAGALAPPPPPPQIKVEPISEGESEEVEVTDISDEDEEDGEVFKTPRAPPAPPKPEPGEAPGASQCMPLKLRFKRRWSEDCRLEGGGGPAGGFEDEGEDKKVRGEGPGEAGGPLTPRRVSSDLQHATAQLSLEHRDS
The method, boiled down: as §1

A further test concerns the target T9, ETV3L (Homo sapiens, UniProt Q6ZN32 1-361).
T9 sequence: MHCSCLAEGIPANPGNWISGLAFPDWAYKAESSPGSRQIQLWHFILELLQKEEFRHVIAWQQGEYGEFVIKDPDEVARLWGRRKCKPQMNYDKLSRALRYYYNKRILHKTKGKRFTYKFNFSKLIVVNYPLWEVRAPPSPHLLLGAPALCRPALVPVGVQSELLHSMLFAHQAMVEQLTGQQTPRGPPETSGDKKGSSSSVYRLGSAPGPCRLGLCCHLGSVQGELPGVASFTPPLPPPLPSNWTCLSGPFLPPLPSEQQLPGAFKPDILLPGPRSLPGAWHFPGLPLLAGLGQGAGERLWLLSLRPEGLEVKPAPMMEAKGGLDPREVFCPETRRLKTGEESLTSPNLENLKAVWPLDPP
The method, boiled down:
as §1

For another test, the target named is T10, ETS2 (Homo sapiens, UniProt P15036 1-469).
T10 sequence: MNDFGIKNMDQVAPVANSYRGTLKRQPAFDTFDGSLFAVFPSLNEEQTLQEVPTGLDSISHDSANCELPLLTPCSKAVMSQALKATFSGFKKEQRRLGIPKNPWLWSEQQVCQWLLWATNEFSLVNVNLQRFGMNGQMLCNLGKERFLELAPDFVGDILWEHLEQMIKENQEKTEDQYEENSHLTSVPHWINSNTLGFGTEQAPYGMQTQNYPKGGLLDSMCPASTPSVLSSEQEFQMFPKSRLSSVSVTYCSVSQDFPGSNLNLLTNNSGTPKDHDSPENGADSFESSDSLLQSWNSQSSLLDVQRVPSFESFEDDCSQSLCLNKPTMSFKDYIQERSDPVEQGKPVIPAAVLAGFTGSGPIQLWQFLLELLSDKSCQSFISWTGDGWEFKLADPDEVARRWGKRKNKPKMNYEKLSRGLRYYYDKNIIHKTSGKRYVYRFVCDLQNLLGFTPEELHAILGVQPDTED
In short, it runs like this:
as §1

For another test, the target named is T11, ETV7 (Homo sapiens, UniProt Q9Y603 1-341).
T11 sequence: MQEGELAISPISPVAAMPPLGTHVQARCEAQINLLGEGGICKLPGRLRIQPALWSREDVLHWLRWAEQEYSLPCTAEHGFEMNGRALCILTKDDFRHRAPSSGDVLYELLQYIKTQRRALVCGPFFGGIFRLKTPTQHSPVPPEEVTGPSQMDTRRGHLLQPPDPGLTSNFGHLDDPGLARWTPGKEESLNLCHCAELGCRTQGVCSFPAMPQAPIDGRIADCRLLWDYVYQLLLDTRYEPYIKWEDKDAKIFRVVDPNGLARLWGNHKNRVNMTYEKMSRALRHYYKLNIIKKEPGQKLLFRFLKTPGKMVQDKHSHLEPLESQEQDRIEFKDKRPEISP
In short, it runs like this:
as §1

The next test addresses T12, ETV3 (Homo sapiens, UniProt P41162-2 1-143).
T12 sequence: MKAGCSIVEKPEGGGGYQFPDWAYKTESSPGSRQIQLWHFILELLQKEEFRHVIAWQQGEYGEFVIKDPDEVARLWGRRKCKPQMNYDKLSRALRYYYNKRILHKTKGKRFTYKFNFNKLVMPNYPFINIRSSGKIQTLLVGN
The method, boiled down:
as §1

In a further test the target is ETV6 (Homo sapiens, UniProt P41212 1-452). In short, it runs like this: as §1
Chain of ETV6 (P41212 whole entry): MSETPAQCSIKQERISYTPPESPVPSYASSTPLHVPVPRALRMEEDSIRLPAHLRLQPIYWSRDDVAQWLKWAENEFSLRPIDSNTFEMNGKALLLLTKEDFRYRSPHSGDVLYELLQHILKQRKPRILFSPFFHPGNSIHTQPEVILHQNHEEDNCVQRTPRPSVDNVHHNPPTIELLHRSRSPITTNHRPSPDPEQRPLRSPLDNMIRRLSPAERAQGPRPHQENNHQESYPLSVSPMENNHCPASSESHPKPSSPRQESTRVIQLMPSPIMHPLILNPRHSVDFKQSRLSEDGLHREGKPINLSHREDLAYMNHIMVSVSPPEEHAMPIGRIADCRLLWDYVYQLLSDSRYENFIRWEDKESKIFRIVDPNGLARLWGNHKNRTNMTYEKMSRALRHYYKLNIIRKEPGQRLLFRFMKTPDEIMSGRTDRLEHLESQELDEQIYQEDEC

Chain of ELF1 (P32519 whole entry): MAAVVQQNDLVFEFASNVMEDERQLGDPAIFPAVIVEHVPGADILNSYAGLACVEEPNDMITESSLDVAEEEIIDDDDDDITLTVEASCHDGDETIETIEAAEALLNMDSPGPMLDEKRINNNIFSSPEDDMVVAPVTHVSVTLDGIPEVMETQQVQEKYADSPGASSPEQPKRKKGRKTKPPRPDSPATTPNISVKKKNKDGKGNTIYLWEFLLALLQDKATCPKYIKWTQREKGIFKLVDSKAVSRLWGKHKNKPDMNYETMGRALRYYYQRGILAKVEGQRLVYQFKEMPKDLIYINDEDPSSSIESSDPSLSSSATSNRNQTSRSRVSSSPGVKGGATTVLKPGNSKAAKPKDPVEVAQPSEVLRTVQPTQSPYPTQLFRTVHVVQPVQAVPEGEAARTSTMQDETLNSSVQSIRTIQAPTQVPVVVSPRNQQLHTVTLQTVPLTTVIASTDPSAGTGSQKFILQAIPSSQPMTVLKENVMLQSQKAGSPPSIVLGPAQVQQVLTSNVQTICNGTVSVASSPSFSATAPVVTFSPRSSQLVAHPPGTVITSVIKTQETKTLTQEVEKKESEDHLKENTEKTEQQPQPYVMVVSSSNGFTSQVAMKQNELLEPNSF
Chain of ETV5 (P41161 whole entry): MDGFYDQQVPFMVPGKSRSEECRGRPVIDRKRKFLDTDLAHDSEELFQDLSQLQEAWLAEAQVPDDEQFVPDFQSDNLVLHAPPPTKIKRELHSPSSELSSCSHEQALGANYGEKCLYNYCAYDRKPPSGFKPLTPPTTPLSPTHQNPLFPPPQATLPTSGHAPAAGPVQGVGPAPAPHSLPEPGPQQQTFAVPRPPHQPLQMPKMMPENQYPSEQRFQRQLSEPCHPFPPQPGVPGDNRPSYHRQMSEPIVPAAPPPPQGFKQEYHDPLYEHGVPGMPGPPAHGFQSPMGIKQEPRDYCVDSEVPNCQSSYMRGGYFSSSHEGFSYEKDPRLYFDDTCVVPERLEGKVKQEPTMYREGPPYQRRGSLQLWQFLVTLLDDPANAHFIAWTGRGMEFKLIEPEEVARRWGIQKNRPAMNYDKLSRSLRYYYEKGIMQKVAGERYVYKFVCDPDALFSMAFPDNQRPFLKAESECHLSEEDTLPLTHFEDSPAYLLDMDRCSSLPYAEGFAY
Chain of ELF4 (Q99607 whole entry): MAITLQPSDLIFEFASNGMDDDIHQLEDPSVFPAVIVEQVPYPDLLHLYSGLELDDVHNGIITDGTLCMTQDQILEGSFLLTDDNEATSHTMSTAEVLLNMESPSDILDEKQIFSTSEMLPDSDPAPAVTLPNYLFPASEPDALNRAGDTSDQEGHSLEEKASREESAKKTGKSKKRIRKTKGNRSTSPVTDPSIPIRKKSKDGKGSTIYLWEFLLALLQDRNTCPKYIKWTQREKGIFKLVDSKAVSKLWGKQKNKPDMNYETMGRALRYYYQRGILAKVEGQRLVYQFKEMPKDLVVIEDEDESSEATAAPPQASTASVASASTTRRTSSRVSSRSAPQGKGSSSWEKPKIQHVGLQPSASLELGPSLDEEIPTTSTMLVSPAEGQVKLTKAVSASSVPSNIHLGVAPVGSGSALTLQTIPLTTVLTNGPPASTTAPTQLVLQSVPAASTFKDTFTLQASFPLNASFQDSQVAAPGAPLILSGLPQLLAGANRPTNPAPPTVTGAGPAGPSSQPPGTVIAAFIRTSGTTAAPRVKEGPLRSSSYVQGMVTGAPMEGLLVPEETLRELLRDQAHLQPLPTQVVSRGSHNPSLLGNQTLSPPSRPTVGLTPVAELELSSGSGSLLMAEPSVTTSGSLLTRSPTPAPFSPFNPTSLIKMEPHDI
Chain of ETV1 (P50549 whole entry): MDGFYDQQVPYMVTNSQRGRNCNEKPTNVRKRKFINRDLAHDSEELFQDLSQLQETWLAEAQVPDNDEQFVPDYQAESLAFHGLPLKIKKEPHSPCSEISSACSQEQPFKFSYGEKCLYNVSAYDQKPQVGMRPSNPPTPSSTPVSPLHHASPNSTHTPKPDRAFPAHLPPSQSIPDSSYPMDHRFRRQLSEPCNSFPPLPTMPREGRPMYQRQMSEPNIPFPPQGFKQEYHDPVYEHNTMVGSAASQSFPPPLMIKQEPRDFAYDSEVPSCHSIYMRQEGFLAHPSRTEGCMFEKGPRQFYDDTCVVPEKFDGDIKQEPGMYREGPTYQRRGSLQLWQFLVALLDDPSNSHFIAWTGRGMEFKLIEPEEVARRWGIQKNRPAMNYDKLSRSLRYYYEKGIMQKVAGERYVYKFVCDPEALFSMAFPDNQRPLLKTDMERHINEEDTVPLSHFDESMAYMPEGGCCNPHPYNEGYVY

On to TCACCG, for which the binding signal was 1.16 fold enrichment (6-mer frequency, TF over GST control) with ELK1; 1.2 fold enrichment (6-mer frequency, TF over GST control) with GABPA; 1.14 fold enrichment (6-mer frequency, TF over GST control) in the test with ERG; 1.11 fold enrichment (6-mer frequency, TF over GST control) with ELF1; 1.05 fold enrichment (6-mer frequency, TF over GST control) with EHF; 1.18 fold enrichment (6-mer frequency, TF over GST control) with FEV. Further, the binding signal with ETV5 is 1.13 fold enrichment (6-mer frequency, TF over GST control); in the test with ELF4, 1.21 fold enrichment (6-mer frequency, TF over GST control); with ELK4, 1.04 fold enrichment (6-mer frequency, TF over GST control); with ELF3 it was 1.07 fold enrichment (6-mer frequency, TF over GST control); with ETV1, 1.15 fold enrichment (6-mer frequency, TF over GST control); with ERF it was 1.05 fold enrichment (6-mer frequency, TF over GST control). Moreover, the binding signal with ETV3L was 1.09 fold enrichment (6-mer frequency, TF over GST control); in the test with ETS2, 1.15 fold enrichment (6-mer frequency, TF over GST control); in the test with ETV7 it was 1.02 fold enrichment (6-mer frequency, TF over GST control); with ETV3, 1.05 fold enrichment (6-mer frequency, TF over GST control); with ETV6 it was 1.03 fold enrichment (6-mer frequency, TF over GST control).
